Assay [1] concerns the target Rap guanine nucleotide exchange factor 3 (Homo sapiens) (UniProt O95398). In words: Confirmatory qHTS for agonist of cAMP-regulated guanine nucleotide exchange factor 3 (EPAC1) (AID 1645881).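 For activation: EPAC1 catalysed release of BODIPY-GDP from Rap1B seen as fluorescence loss; 100% = effect of cAMP agonist control.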 Note: nearly all actives have a fitted effect of over 75% in size. Note: potency is the fitted concentration of half-maximal effect. Particulars: EPAC1 Rap1B BODIPY-GDP exchange fluorescence; series mostly up to 154 µM.
Assay [2] deals with Rap guanine nucleotide exchange factor 4 (Homo sapiens) (UniProt Q8WZA2). The experiment in a line: Confirmatory qHTS for antagonist of cAMP-regulated guanine nucleotide exchange factor 4 (EPAC2) (AID 1645885). For activity change, negative = inhibition: % is set by controls: 0 for no effect and ±100 for the full control effect. Note: nearly all actives have a fitted effect of over 25% in size. Note: potency is the fitted concentration of half-maximal effect. Particulars: EPAC2 Rap1B-BODIPY-GDP exchange fluorescence, biochemical; series mostly up to 12.7 µM. (In general: Quantitative high-throughput screening tests each substance at several concentrations.)
Rap guanine nucleotide exchange factor 4 (Homo sapiens), sequence (Q8WZA2 whole entry, looked up): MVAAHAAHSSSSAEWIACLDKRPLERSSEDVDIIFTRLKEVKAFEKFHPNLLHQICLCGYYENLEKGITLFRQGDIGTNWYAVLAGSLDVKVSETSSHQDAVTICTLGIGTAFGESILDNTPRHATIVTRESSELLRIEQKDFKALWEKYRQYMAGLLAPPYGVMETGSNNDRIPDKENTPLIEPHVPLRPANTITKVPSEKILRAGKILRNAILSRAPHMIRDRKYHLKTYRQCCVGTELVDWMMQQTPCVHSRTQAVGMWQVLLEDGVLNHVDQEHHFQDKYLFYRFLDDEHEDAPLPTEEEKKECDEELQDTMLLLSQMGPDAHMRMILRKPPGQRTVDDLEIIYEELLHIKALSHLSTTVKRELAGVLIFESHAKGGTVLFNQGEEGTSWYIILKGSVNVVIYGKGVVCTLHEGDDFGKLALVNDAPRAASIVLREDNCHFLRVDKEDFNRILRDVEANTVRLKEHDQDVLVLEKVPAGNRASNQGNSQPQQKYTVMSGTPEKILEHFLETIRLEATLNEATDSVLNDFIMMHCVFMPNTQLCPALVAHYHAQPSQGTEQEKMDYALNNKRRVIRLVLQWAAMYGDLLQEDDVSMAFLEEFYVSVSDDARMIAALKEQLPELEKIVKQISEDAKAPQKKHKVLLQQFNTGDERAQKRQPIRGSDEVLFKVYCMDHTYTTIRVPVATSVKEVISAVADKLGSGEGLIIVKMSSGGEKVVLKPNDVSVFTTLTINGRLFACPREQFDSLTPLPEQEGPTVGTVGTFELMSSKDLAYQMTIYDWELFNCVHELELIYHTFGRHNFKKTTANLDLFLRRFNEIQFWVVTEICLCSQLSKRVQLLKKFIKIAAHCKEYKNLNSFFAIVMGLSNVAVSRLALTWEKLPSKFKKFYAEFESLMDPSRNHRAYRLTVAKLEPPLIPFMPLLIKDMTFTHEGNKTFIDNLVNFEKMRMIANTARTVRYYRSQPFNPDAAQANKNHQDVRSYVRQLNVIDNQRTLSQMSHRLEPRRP

Assay [3] addresses Rap guanine nucleotide exchange factor 3 (Homo sapiens) (UniProt O95398). In words: Counterscreen qHTS for agonist of cAMP-regulated guanine nucleotide exchange factor 3 (EPAC1) (AID 1645889). For activation: % of control where 0% means no effect. Note: nearly all actives have a fitted effect of over 40% in size. Note: potency is the fitted concentration of half-maximal effect. Particulars: EPAC1 Rap1B-BODIPY-GDP exchange, fluorescence; series mostly up to 154 µM. The method in brief: (§1)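 Measured: fluorescence of BODIPY-GDP bound to Rap1B, which falls as exchange proceeds. Conditions include 50 uM competing GDP, 5 and 30 min reads, and a later cAMP challenge for antagonist detection.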

The target is the same in assay [4]. The experiment in a line: Counterscreen qHTS for antagonist of cAMP-regulated guanine nucleotide exchange factor 3 (EPAC1) (AID 1645888).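 Note: fluorescence loss as bound BODIPY-GDP is released from Rap1B; % of control where 0% means no effect.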 Particulars: Rap1B-BODIPY-GDP nucleotide exchange, fluorescence; series mostly up to 154 µM. The method in brief:
as §1

This passage reports Potency, activity change, negative = inhibition and activation results from PubChem BioAssay (NCATS).

The structures appear in SMILES notation. Records with an inconclusive call do not appear. Values without a mark were called inactive. The source made the active and inactive calls. Calls come from the whole dose curve; as a rule, active = well fitted curve in the direction sought with a large enough effect; inconclusive = small, poorly fitted or top-dose-only effect, or another doubt; inactive = no such curve, though single readings can be large; an effect the other way counts as inactive or inconclusive.

Rap guanine nucleotide exchange factor 3 (Homo sapiens), sequence (O95398 whole entry, looked up): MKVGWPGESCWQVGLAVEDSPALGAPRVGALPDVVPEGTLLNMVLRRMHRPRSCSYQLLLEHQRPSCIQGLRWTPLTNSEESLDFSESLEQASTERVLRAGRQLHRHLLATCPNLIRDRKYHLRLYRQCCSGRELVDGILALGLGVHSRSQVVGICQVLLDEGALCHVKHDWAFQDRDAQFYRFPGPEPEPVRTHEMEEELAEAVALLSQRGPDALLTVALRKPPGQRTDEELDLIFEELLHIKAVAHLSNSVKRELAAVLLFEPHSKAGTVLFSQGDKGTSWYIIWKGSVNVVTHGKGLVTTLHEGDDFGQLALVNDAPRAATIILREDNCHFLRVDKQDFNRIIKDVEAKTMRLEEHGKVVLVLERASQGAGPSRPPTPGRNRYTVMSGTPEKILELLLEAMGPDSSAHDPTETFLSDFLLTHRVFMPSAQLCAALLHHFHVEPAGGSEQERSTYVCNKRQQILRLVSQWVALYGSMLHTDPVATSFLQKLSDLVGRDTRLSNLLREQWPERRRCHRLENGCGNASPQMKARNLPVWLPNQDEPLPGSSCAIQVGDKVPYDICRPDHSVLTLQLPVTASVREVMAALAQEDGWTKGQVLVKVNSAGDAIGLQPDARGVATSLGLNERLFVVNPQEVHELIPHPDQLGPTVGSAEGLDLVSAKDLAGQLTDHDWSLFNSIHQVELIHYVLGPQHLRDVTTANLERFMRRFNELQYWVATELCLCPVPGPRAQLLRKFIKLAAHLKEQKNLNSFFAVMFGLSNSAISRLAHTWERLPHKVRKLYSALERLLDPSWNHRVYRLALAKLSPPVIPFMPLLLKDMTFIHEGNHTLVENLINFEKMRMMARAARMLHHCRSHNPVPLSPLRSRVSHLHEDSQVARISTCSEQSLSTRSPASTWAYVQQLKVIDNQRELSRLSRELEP

For the compound `Cc1ccc(C2CC2/C(=N/O)c2ccc(F)cc2)cc1` (centres undefined), the Potency entry in assay [1] and in assay [3] was “inactive” throughout. In addition, the Potency in assay [2] is 37.9 µM (active).

`COc1ccc(OC)c(NC(=O)CSc2ncnc3sc(C)cc23)c1`: the Potency result in assay [1], in assay [2], in assay [4] and in assay [3] was “inactive” in each case.

In the case of `N#Cc1c(N)c(C#N)c(-c2ccc(O)cc2)c2c1CCCC2`, the Potency entry in assay [1] and in assay [4] was “inactive” in each case.

With `COc1ccc(/C=C2\SC(=S)N(CCC(=O)N3CCCCC3CCO)C2=O)cc1` (centres undefined), the Potency entry in assay [1], in assay [2], in assay [4] and in assay [3] was “inactive” throughout.

Consider `CCc1nnc(NS(=O)(=O)c2ccc(NC(=O)C(c3ccccc3)c3ccccc3)cc2)s1`, for which the Potency entry in assay [1] and in assay [4] was “inactive” in each case.

`O=C1OC(Cc2ccccc2)(c2ccccc2)c2ccccc21` (centres undefined): the Potency entry in assay [1], in assay [2], in assay [4] and in assay [3] was “inactive” each time.

For the compound `O=C(O)c1ccc(NS(=O)(=O)c2ccc3c(c2)C2C=CCC2C(c2ccccc2F)N3)cc1` (centres undefined), the Potency result in assay [1] and in assay [4] was “inactive” throughout. For the same compound, the Potency in assay [2] was 75.7 µM (active); in assay [3] it was 44.7 µM (active).

Turning to `C/C(=N\N(Cc1ccccc1)c1ccccc1)c1cccnc1`, the Potency entry in assay [1] and in assay [4] was “inactive” throughout.

Consider `COc1ccccc1/C=C(/C(=O)OCC(=O)Nc1ccc(N(C)C)cc1)c1ccccc1`, for which the Potency entry in assay [1], in assay [4] and in assay [3] was “inactive” each time. In addition, the Potency in assay [2] was 5.36 µM (active).

For `CC(=O)Nc1ccc(S(=O)(=O)N2CCN(c3cc(C)ccc3C)CC2)cc1`, the Potency entry in assay [1] and in assay [4] was “inactive” throughout.

Take `Cc1cc(N(CCO)Cc2ccccc2)n2nc(-c3ccc(C(C)(C)C)cc3)nc2n1`: the Potency result in assay [1], in assay [2], in assay [4] and in assay [3] was “inactive” throughout.

For the compound `Cc1nc([N+](=O)[O-])c(Br)n1Cc1ccc(Cl)c(Cl)c1`, the Potency result in assay [1] and in assay [4] was “inactive” each time.

Take `COc1ccc(OC)c(NC(=O)CSc2nccn2-c2cc(C)cc(C)c2)c1`: the Potency entry in assay [1], in assay [2], in assay [4] and in assay [3] was “inactive” throughout.

Take `Cc1ccccc1OCC(=O)Nc1ccc(C(=O)OCc2cc(=O)n3c(C)csc3n2)cc1`: the Potency result in assay [1], in assay [2], in assay [4] and in assay [3] was “inactive” in each case.

Turning to `O=S(=O)(c1cccc2ccccc12)N1CCCCC1`, the Potency entry in assay [1], in assay [4] and in assay [3] was “inactive” in each case. Besides, the Potency in assay [2] is 21.3 µM (active).

For the compound `Cc1ccc2sc(N(CCCN(C)C)C(=O)c3nc4ccccc4s3)nc2c1C`, the Potency entry in assay [1] and in assay [4] was “inactive” in each case.

On to `Cc1ccc2nc(-c3ccccc3)c(Cc3cccc(Cl)c3)n2c1`, for which the Potency result in assay [1] and in assay [4] was “inactive” each time.

Take `COC(=O)CN(c1nc(C)c(Br)c(OC)n1)S(=O)(=O)c1ccccc1`: the Potency result in assay [1] and in assay [4] was “inactive” each time.

For the compound `Cc1ccc(CNC(=O)c2cccc3c2C(=O)c2ccc(N4CCCCC4)cc2S3(=O)=O)cc1`, the Potency in assay [1] and in assay [3] was 11.2 µM (active) each time. Also, the Potency entry in assay [2] is “inactive”. Moreover, the activity change, negative = inhibition in assay [4] was -7.83% [at 30.8 µM].

Take `Cc1cccc(Oc2ccccc2NC(=O)C2=COCCO2)c1`: the Potency result in assay [1] and in assay [4] was “inactive” each time.

As to `Cc1nc(NC(=O)c2c(-c3ccccc3)c(-c3ccccc3)nn(C)c2=O)sc1C`, the Potency result in assay [1], in assay [2], in assay [4] and in assay [3] was “inactive” each time.

As for `O=C1Nc2ccccc2/C1=N\N=C\c1ccc(O)c(O)c1`, the Potency entry in assay [1] and in assay [4] was “inactive” in each case.

`Cc1ccc2c(c1)OC(=O)CC2c1ccccc1` (centres undefined): the Potency result in assay [1] and in assay [4] was “inactive” in each case.

In the case of `CC1=Nc2ccccc2/C1=C/c1sc(=N)n(-c2nccs2)c1O`, the Potency entry in assay [1], in assay [2] and in assay [4] was “inactive” throughout. Besides, in assay [3], the Potency was 56.2 µM (active).

As to `COc1ccc(NC(=O)COC(=O)CCCOc2ccc(Cl)cc2Cl)cc1Cl`, the Potency entry in assay [1], in assay [4] and in assay [3] was “inactive” in each case. For the same compound, in assay [2], the Potency is 6.01 µM (active).

With `CN(CC(=O)Nc1ccc(Cl)c(C(F)(F)F)c1)C(=O)c1ccc2c(c1)OCCO2`, the Potency result in assay [1], in assay [2], in assay [4] and in assay [3] was “inactive” throughout.

In the case of `Cc1nc(N)sc1-c1csc(Nc2ncccn2)n1`, the Potency result in assay [1], in assay [2], in assay [4] and in assay [3] was “inactive” throughout.

As for `CCCN1C(=O)c2[nH]nc(-c3ccc(F)cc3)c2C1c1ccc(O)c(OCC)c1` (centres undefined), the Potency result in assay [1], in assay [2], in assay [4] and in assay [3] was “inactive” each time.

On to `COc1ccc(C(=O)/C=C/c2ccccc2)c(OC)c1`, for which the Potency entry in assay [1] and in assay [4] was “inactive” in each case.

Consider `Cn1cccc1/C=C1\SC(=S)N(NC(=O)c2cccc(Cl)c2)C1=O`, for which the Potency entry in assay [1], in assay [2] and in assay [3] was “inactive” throughout.

On to `Cn1cc(/C=C/c2cc[n+](C)cc2)c2cc(F)ccc21`, for which the Potency entry in assay [1], in assay [2], in assay [4] and in assay [3] was “inactive” throughout.

Take `CN(CC(=O)Nc1cccc(F)c1)C(=O)/C=C/c1cc(Br)ccc1OC(F)F`: the Potency result in assay [1] and in assay [4] was “inactive” in each case.

Regarding `Cc1nc2c(C(=O)NCc3ccccc3Cl)c[nH]n2c(=O)c1Cc1cccc(Cl)c1`, the Potency entry in assay [1], in assay [2], in assay [4] and in assay [3] was “inactive” each time.

`COC(=O)C1=CN(c2c(C)cc(C)cc2C)C(N)=C(C#N)C1c1ccccc1` (centres undefined): the Potency entry in assay [1] and in assay [4] was “inactive” in each case.

Consider `CC1=CC(C)(C)N2C(=O)C(=Nc3ccc(O)cc3)c3cccc1c32`, for which the Potency result in assay [1], in assay [2], in assay [4] and in assay [3] was “inactive” each time.

In the case of `O=C(/C=C/c1ccco1)Oc1cc(Br)cc(/C=N/NC(=O)c2ccccc2O)c1`, the Potency result in assay [1] and in assay [4] was “inactive” each time.

With `COc1ccc(C=C(C(C)=O)C(=O)c2ccccc2)cc1`, the Potency entry in assay [1] and in assay [4] was “inactive” each time.

For the compound `CN(Nc1cccc(Cl)c1)c1cccc(Cl)c1`, the Potency entry in assay [1] and in assay [4] was “inactive” throughout.

`Clc1ccc(CSc2nnc(-c3ccccn3)n2Cc2ccco2)cc1Cl`: the Potency entry in assay [1] and in assay [4] was “inactive” each time.

For the compound `COc1ccc(C2CC(=O)Oc3cc(OC)c(OC)c(OC)c32)cc1` (centres undefined), the Potency entry in assay [1] was “inactive”. Besides, in assay [4], the activity change, negative = inhibition is -24.9% [at 30.8 µM]. Also, the activation in assay [3] is 20% [at 30.8 µM].

As for `COc1ccccc1CNC(=O)C1(C)CCN1Cc1ccc2ccccc2c1` (centres undefined), the Potency entry in assay [1], in assay [4] and in assay [3] was “inactive” in each case.

As for `COC(=O)c1ccc2nc(-c3cccc(Br)c3)c(Cc3ccccc3)n2c1`, the Potency result in assay [1] and in assay [4] was “inactive” in each case.

On to `COC(=O)c1ccc2nc(-c3ccc(Cl)cc3)c(Cc3ccsc3)n2c1`, for which the Potency result in assay [1], in assay [4] and in assay [3] was “inactive” in each case.

As to `COc1ccc(NC(=O)c2cc(-c3cc(Cl)ccc3C)n[nH]2)cn1`, the Potency entry in assay [1] and in assay [4] was “inactive” in each case.

For the compound `O=C1N(c2ccc(Cl)cc2)C(c2ccccc2)N2CCCN12` (centres undefined), the Potency result in assay [1] and in assay [4] was “inactive” in each case.

For `COC(=O)c1ccc2nc(-c3ccco3)c(Cc3cccc(F)c3)n2c1`, the Potency result in assay [1], in assay [4] and in assay [3] was “inactive” throughout.

With `C/[N+]([O-])=C/c1c(OCc2ccccc2)ccc2ccccc12`, the Potency result in assay [1], in assay [4] and in assay [3] was “inactive” throughout.

For the compound `COc1ccc(CN2C(=O)c3cccnc3C2O)cc1` (centres undefined), the Potency result in assay [1], in assay [4] and in assay [3] was “inactive” each time.

`COc1ccc(C(=O)Oc2ccc(/C=N/Nc3ccc(Cl)c(C(=O)O)c3)cc2OC)cc1`: the Potency result in assay [1] and in assay [4] was “inactive” each time.

On to `COC(=O)c1ccc2nc(C3CCCCC3)c(Cc3ccccc3C(F)(F)F)n2c1`, for which the Potency result in assay [1], in assay [4] and in assay [3] was “inactive” in each case.

As for `COc1ccc(CN(C(=O)c2ccco2)c2ccc(C)c(C)c2)cc1`, the Potency result in assay [1] was “inactive”. The activity change, negative = inhibition in assay [4] was -23% [at 30.8 µM]. Further, the activation in assay [3] was 12.3% [at 30.8 µM].

On to `CCC(C(=O)c1ccc2ncccc2c1)c1ccccc1` (centres undefined), for which the Potency result in assay [1], in assay [4] and in assay [3] was “inactive” in each case.

For the compound `CCC(=O)N(CCC(Cc1ccccc1)c1ccco1)Cc1ccco1` (centres undefined), the Potency entry in assay [1], in assay [4] and in assay [3] was “inactive” in each case.

On to `COC(=O)c1ccc2nc(-c3ccc(Cl)cc3)c(Cc3ccccc3OC)n2c1`, for which the Potency result in assay [1], in assay [4] and in assay [3] was “inactive” throughout.

For the compound `CCC(=O)N1N=C(c2cccs2)CC1c1ccc(C)cc1` (centres undefined), the Potency entry in assay [1], in assay [4] and in assay [3] was “inactive” in each case.

With `CCc1nc2c(OCc3ccc(C(F)(F)F)cc3)cccn2c1N(C)C(=O)CC(C)C`, the Potency result in assay [1] and in assay [3] was “inactive” each time.

Take `COc1ccccc1C1CC(=O)Oc2cc(C)c(Br)c(C)c21` (centres undefined): the Potency entry in assay [1] and in assay [4] was “inactive” throughout.

Consider `CSc1nc(N)c(C(=O)N(c2ccccc2)c2ccccc2)s1`, for which, in assay [1], the Potency result is “inactive”. Further, in assay [4], the activity change, negative = inhibition is -10.5% [at 30.8 µM]. Besides, in assay [3], the activation was 22.8% [at 30.8 µM].

Regarding `COc1cccc(-c2coc3c(C)c4oc(=O)c(CCC(=O)O)c(C)c4cc23)c1`, the Potency result in assay [1], in assay [4] and in assay [3] was “inactive” throughout.

For `S=C(Nc1ccc2nsnc2c1)N1CCCCC1`, the Potency entry in assay [1] and in assay [4] was “inactive” each time.
